From PubChem BioAssay AID2330 (Broad Institute, 2010)
Among all 37,000 compounds or so, about 2,800 (7.6%) were called active. About 1% were inconclusive and are not listed. The sample holds actives, similar compounds and a random draw of the others, so the mix is not that of the screen. A number with no mark means an inactive call. Cut-off read from the data, not from the text of the source: active = inhibition above about 80%; inconclusive = no clear call, values can overlap the other calls; inactive = below that.

assay: NOMO-1 AML cell viability reduction, primary screen, STK33 inhibitor project, CellTiter-Glo luminescence (AID 2330); settings: NOMO-1 AML viability, 72 h, hits give high values, concentration not given here

Row | Structure (SMILES) | inhibition
1 | C[C@@H]1CN([C@H](C)CO)C(=O)Cc2cc(NC(=O)c3ccncc3)ccc2O[C@H]1CN(C)Cc1ccc(-c2ccccc2)cc1 | 111% (active)
2 | C[C@H](CO)N1C[C@H](C)[C@H](CN(C)Cc2ccccc2)Oc2ccc(NC(=O)Cc3ccccc3)cc2C1=O | 7.66%
3 | COc1ccc(CN(C)C[C@H]2Oc3c(NC(=O)Nc4ccccc4)cccc3C(=O)N([C@@H](C)CO)C[C@@H]2C)cc1 | 56.6%
4 | Cc1noc(C)c1S(=O)(=O)Nc1ccc2c(c1)C(=O)N([C@@H](C)CO)C[C@@H](C)[C@H](CN(C)Cc1ccc(-c3ccccc3)cc1)O2 | 20.3%
5 | O=C1Cc2ccc(F)cc2CC1C1=Cc2ccc(F)cc2CC1 (centres undefined) | 114% (active)
6 | C/C=C(/C)C(=O)OC1Cc2c(ccc3ccc(=O)oc23)OC1(C)C (centres undefined) | 9.99%
7 | COc1cc(/C=C/C(=O)O[C@@H]2O[C@H](CO[C@@H]3O[C@H](CO)[C@@H](O)[C@H](O)[C@H]3O)[C@@H](O)[C@H](O)[C@H]2OC(=O)/C=C/c2cc(OC)c(O)c(OC)c2)cc(OC)c1O | 14.7%
8 | COc1ccc(NC(=O)Nc2ccc3c(c2)C(=O)N([C@@H](C)CO)C[C@H](C)[C@@H](CN(C)C(=O)NC2CCCCC2)O3)cc1 | -2.68%
9 | C[C@@H]1CN([C@H](C)CO)C(=O)c2cccc(NC(=O)C3CCOCC3)c2O[C@H]1CN(C)S(=O)(=O)c1ccc(Cl)cc1 | 7.24%
10 | C[C@H](CO)N1C[C@H](C)[C@H](CN(C)S(=O)(=O)c2ccc(Cl)cc2)Oc2ccc(NC(=O)C3CCCCC3)cc2C1=O | 7.26%
11 | Cc1ccnc(NC(c2cccc(Br)c2)c2ccc3ccc(C)nc3c2O)c1 (centres undefined) | 126% (active)
12 | COc1ccc(CN(C)C[C@@H]2Oc3ccc(NC(=O)c4ccncc4)cc3CC(=O)N([C@H](C)CO)C[C@H]2C)cc1 | 13.5%
13 | Cc1ccc(S(=O)(=O)Nc2ccc3c(c2)C(=O)N([C@@H](C)CO)C[C@@H](C)[C@@H](CN(C)Cc2ccc(C(=O)Nc4ccccc4N)cc2)O3)cc1 | 110% (active)
14 | C[C@@H]1CN([C@H](C)CO)C(=O)c2cccc(NC(=O)c3nc4ccccc4s3)c2O[C@H]1CN(C)S(=O)(=O)c1ccc(Cl)cc1 | 61.5%
15 | CCCn1c2ccccc2c2nnc(SCC(=O)Nc3cccc4ccccc34)nc21 | 9.77%
16 | COC(=O)c1ccccc1NC(=O)C(C)Oc1ccccc1F (centres undefined) | 8.1%
17 | O=C(CSc1nnc2c(n1)[nH]c1ccccc12)Nc1cccc(C(F)(F)F)c1 | 112% (active)
18 | Cc1ccc(C)c(OCC(=O)Nc2ccccc2C#N)c1 | 15.4%
19 | COC(=O)C1=CO[C@@H](O[C@@H]2O[C@H](CO)[C@@H](O)[C@H](O)[C@H]2O)[C@@H]2[C@@](C)(O)[C@@H](OC(=O)/C=C/c3ccc(OC)c(OC)c3)C[C@]12O | 11.5%
20 | C[C@H](CO)N1C[C@H](C)[C@H](CN(C)Cc2ccc(-c3ccccc3)cc2)Oc2ccc(NC(=O)Nc3ccc(F)cc3)cc2CC1=O | 110% (active)
21 | C[C@H]1CN([C@@H](C)CO)C(=O)Cc2cc(NC(=O)CCCN(C)C)ccc2O[C@@H]1CN(C)Cc1ccc(-c2ccccc2)cc1 | 24.3%
22 | C[C@H]1CN([C@@H](C)CO)C(=O)c2cc(NC(=O)Nc3ccc4c(c3)OCO4)ccc2O[C@@H]1CN(C)CC1CCCCC1 | 31.9%

Row | Structure (SMILES) | inhibition
23 | C[C@@H]1CN([C@H](C)CO)C(=O)Cc2cc(NC(=O)Cc3cn(C)c4ccccc34)ccc2O[C@@H]1CN(C)Cc1ccc(C(F)(F)F)cc1 | 112% (active)
24 | NC(CC(=O)Nc1ccc(Cl)cc1)C(=O)O (centres undefined) | 16.1%
25 | COc1cc(OC)c(NC(=O)CSc2nnc(-c3ccncc3)n2-c2ccccc2)cc1Cl | 37.4%
26 | CC(C)NC(=O)N(C)C[C@@H]1Oc2c(NC(=O)c3nc4ccccc4s3)cccc2C(=O)N([C@H](C)CO)C[C@H]1C | -10.2%
27 | C[C@H](CO)N1C[C@H](C)[C@H](CN(C)C(=O)NC2CCCCC2)Oc2ccc(NC(=O)c3ccncc3)cc2CC1=O | -3.17%
28 | COc1ccc(C(=O)CCC(=O)Nc2cccnc2)c(OC)c1 | 1.52%
29 | O=C(c1ccccc1Br)N1CCN(c2ccc([N+](=O)[O-])c(NCc3cccnc3)c2)CC1 | 40.2%
30 | C[C@H]1CN([C@@H](C)CO)C(=O)Cc2cc(NS(=O)(=O)c3cccs3)ccc2O[C@@H]1CN(C)Cc1ccc(Oc2ccccc2)cc1 | 78.4%
31 | C[C@H]1CN([C@@H](C)CO)C(=O)c2cccc(NS(=O)(=O)c3ccc(Cl)cc3)c2O[C@@H]1CN(C)Cc1ccc(Oc2ccccc2)cc1 | 44.7%
32 | CCc1cc(C(=O)OC)c(NC(=O)CC2Sc3ccc(C(F)(F)F)cc3NC2=O)s1 (centres undefined) | 43.5%
33 | O=C1c2ccccc2S(=O)c2ccccc2S(=O)(=O)N1Cc1ccccc1 (centres undefined) | 117% (active)
34 | Cc1nnc(SCc2ccc(C(=O)c3ccc(Cl)cc3)o2)n1-c1ccccc1 | -16.2%
35 | Cc1ccc(S(=O)(=O)N(C)C[C@@H]2Oc3ccc(NS(=O)(=O)c4c(C)noc4C)cc3CC(=O)N([C@H](C)CO)C[C@H]2C)cc1 | -13.6%
36 | C[C@@H]1CN([C@H](C)CO)C(=O)c2cc(NC(=O)Cc3cn(C)c4ccccc34)ccc2O[C@H]1CN(C)S(C)(=O)=O | 15.5%
37 | Cc1cc(C)cc(OCC(=O)Nc2cccc(-c3nnc(-c4ccccc4)o3)c2)c1 | 42.7%
38 | C[C@@H]1CN([C@H](C)CO)C(=O)c2cc(NC(=O)Nc3ccc(F)cc3)ccc2O[C@@H]1CN(C)Cc1ccc(Cl)c(Cl)c1 | 62.8%
39 | Cc1ccc2nc(C)c3c(c2c1)N(c1ccccc1)CC3 | 122% (active)
40 | COC(=O)c1ccccc1NC(=O)CNS(=O)(=O)c1cc(Cl)ccc1Cl | -6.45%
41 | COc1ccc(NC(=O)Nc2nn(Cc3ccc(Cl)cc3Cl)cc2Br)cc1OC | 39.9%
42 | O=C(NCCN1CCCCC1)Nc1cccc(Cl)c1 | 6.03%
43 | COc1cc(O)c2c(=O)c(O[C@@H]3O[C@@H](CO)[C@H](O)[C@H]3O[C@@H]3O[C@@H](C)[C@H](O)[C@@H](O)[C@H]3O)c(-c3ccc(O)cc3)oc2c1 | 16.7%
44 | CC(C)NC(=O)Nc1cccc2c1O[C@H](CN(C)S(=O)(=O)c1ccccc1)[C@@H](C)CN([C@@H](C)CO)C2=O | 6.74%
